Test systems include SK-MEL-2 melanoma; EKVX NSCLC; SN12C renal; UO-31 renal; TK-10 renal; ACHN renal; CAKI-1 renal; A498 renal; CCRF-CEM leukemia; MOLT-4 leukemia; SR leukemia; RPMI-8226 leukemia; OVCAR-8 ovarian; OVCAR-5 ovarian; OVCAR-4 ovarian; SK-OV-3 ovarian; IGROV1 ovarian; OVCAR-3 ovarian; HS 578T breast; NCI/ADR-RES ovarian.
Assay in all cases: NCI-60 one-dose screen, 48 h (100 = growth as untreated, 0 = no growth, -100 = all killed)
Settings in all cases: 10 µM unless noted

In PubChem BioAssay (NCI) one finds growth data, which are given here for seven compounds.

The panel holds about 83,000 compounds, 20% with a hit somewhere; the sample as a whole holds those more often.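 A percent growth of 40 corresponds to 60% growth inhibition; 0 means no net growth; -100 means all cells died. Active threshold: below 10.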 Unmarked numbers belong to inactive results. Calls of active or inactive are those of the source.

With `NS(=O)(=O)c1ccc(Nc2nc(N/N=C/c3cc(Br)c(O)c(Br)c3)nc(Nc3ccccc3)n2)cc1`, the growth with SK-MEL-2 melanoma is -5.4% (active); with EKVX NSCLC, 86.3%; in the assay with SN12C renal, 46.3%; in the assay with UO-31 renal it was 85.3%; with TK-10 renal, 113%; in the assay with ACHN renal it was 92.3%. Further, the growth in the assay on CAKI-1 renal is 94.4%; in the assay with A498 renal it was 102%; in the assay on CCRF-CEM leukemia, 10.5%; in the assay with MOLT-4 leukemia, -8.36% (active); in the assay with SR leukemia, -12.1% (active); with RPMI-8226 leukemia it was 79.4%. For the same compound, the growth in the assay on OVCAR-8 ovarian was 57.7%; with OVCAR-5 ovarian it was 106%; in the assay on OVCAR-4 ovarian it was 71.2%; in the assay on SK-OV-3 ovarian it was 99.7%; in the assay on IGROV1 ovarian, 59.5%; in the assay with OVCAR-3 ovarian it was 20.2%. In addition, the growth in the assay with HS 578T breast is -8.25% (active); in the assay on NCI/ADR-RES ovarian, 98%.

In the case of `COc1cc(/C=C/C(=O)c2cnn(-c3cc(=O)[nH]c4ccccc34)c2C)cc(OC)c1OC`, the growth was 52% in the assay on SK-MEL-2 melanoma; 4.03% (active) in the assay on EKVX NSCLC; -1.59% (active) with SN12C renal; 25.6% in the assay with UO-31 renal; 27.7% with TK-10 renal; 20.3% in the assay with ACHN renal. Besides, the growth in the assay with CAKI-1 renal was 19.1%; in the assay on A498 renal it was 96.1%; in the assay with CCRF-CEM leukemia it was -18.6% (active); in the assay on MOLT-4 leukemia, -12.8% (active); with SR leukemia, -3.34% (active); with RPMI-8226 leukemia, -11.6% (active). The growth in the assay on OVCAR-8 ovarian is -18.1% (active); with OVCAR-5 ovarian, -3.98% (active); with OVCAR-4 ovarian it was 39.4%; with SK-OV-3 ovarian it was 9.66% (active); in the assay with IGROV1 ovarian it was 6.78% (active); in the assay on OVCAR-3 ovarian, 8.06% (active). Moreover, the growth is 35.5% with HS 578T breast and 42.2% in the assay with NCI/ADR-RES ovarian.

Turning to `COc1ccc(C(=O)/C=C/c2ccc3c(c2)OCCO3)cc1S(N)(=O)=O`, the growth in the assay on SK-MEL-2 melanoma is 114%; with EKVX NSCLC, 84.8%; in the assay with SN12C renal, 68.6%; in the assay with UO-31 renal, 48.5%; in the assay with TK-10 renal, 95.6%; in the assay with ACHN renal it was 69.6%. The growth in the assay with CAKI-1 renal is 85.6%; in the assay with A498 renal, 109%; with CCRF-CEM leukemia, 91%; in the assay with MOLT-4 leukemia, 37.4%; in the assay on SR leukemia, 17.6%; in the assay on RPMI-8226 leukemia it was 59.2%. Also, the growth was 40.7% in the assay on OVCAR-8 ovarian; 105% in the assay on OVCAR-5 ovarian; 83.3% in the assay on OVCAR-4 ovarian; 99% in the assay with SK-OV-3 ovarian; 63.6% in the assay on IGROV1 ovarian; 68.1% in the assay with OVCAR-3 ovarian. Also, the values for the growth with HS 578T breast and in the assay with NCI/ADR-RES ovarian were 87% and 53.1%, respectively.

In the case of `COc1ccc(N=Nc2c(N)nn3c(-c4ccc([N+](=O)[O-])cc4)ccnc23)cc1`, the growth is 106% in the assay on SK-MEL-2 melanoma; 97.5% in the assay on EKVX NSCLC; 92.7% with SN12C renal; 97.1% with UO-31 renal; 113% with TK-10 renal; 107% in the assay on ACHN renal. The growth is 88.9% with CAKI-1 renal; 114% with A498 renal; 92% in the assay on CCRF-CEM leukemia; 96% with MOLT-4 leukemia; 98.2% in the assay with SR leukemia; 94% in the assay with RPMI-8226 leukemia. Besides, the growth was 107% in the assay with OVCAR-8 ovarian; 113% in the assay with OVCAR-5 ovarian; 92.8% in the assay on OVCAR-4 ovarian; 106% with SK-OV-3 ovarian; 104% with IGROV1 ovarian; 113% with OVCAR-3 ovarian. Also, the growth is 89% in the assay on HS 578T breast and 97.8% with NCI/ADR-RES ovarian.

In the case of `O=C(Cn1c(-c2ccccc2)nc2ccccc21)N=Nc1c(O)[nH]c2ccc(Br)cc12`, the growth in the assay with SK-MEL-2 melanoma was -8.9% (active); with EKVX NSCLC, -23.3% (active); with SN12C renal, 1.91% (active); in the assay with UO-31 renal, -47.5% (active); with TK-10 renal, -17.5% (active); in the assay on ACHN renal, -80% (active). Also, the growth is -8.86% (active) in the assay with CAKI-1 renal; -38.1% (active) in the assay on A498 renal; 32.5% in the assay with CCRF-CEM leukemia; 20.8% in the assay with MOLT-4 leukemia; -25.7% (active) with SR leukemia; 21.9% in the assay on RPMI-8226 leukemia. Also, the growth was -39.2% (active) in the assay with OVCAR-8 ovarian; 0.0575% (active) with OVCAR-5 ovarian; -62.1% (active) in the assay with OVCAR-4 ovarian; -47.9% (active) in the assay on SK-OV-3 ovarian; -41.8% (active) in the assay on IGROV1 ovarian; -22.5% (active) in the assay with OVCAR-3 ovarian. In addition, the growth in the assay with HS 578T breast was -28.8% (active); with NCI/ADR-RES ovarian, -55.7% (active).

On to `Cn1cc(-c2cc(N)n3nc(-c4c[nH]c5ccc(F)cc45)cc3n2)c2cccnc21`, for which the growth was 86.8% with SK-MEL-2 melanoma; -64.9% (active) in the assay on EKVX NSCLC; -80.6% (active) with SN12C renal; -75.8% (active) in the assay on UO-31 renal; -68.7% (active) in the assay on TK-10 renal; -93.8% (active) with ACHN renal. Also, the growth was -70.7% (active) with CAKI-1 renal; -74.8% (active) with A498 renal; -34.6% (active) in the assay with CCRF-CEM leukemia; -30.1% (active) with MOLT-4 leukemia; -11.7% (active) in the assay with SR leukemia; -30.3% (active) in the assay with RPMI-8226 leukemia. Besides, the growth is -59.6% (active) with OVCAR-8 ovarian; -81.1% (active) in the assay on OVCAR-5 ovarian; -30% (active) with OVCAR-4 ovarian; -56% (active) with SK-OV-3 ovarian; -71.4% (active) in the assay on IGROV1 ovarian; -76.1% (active) in the assay with OVCAR-3 ovarian. Also, the growth with HS 578T breast was -14.6% (active); in the assay on NCI/ADR-RES ovarian, -44.7% (active).

In the case of `CN(C)c1nc(NCCNS(=O)(=O)c2ccc(C3=Nc4c(N)nc(N)nc4NC(c4ccc(Cl)cc4)C3)cc2)nc(N2CCOCC2)n1` (stereo not given), the growth with SK-MEL-2 melanoma was 98.5%; in the assay with EKVX NSCLC, 37.6%; in the assay on SN12C renal it was 37%; with UO-31 renal, 59.9%; in the assay with TK-10 renal, 86.8%; with ACHN renal, 69.2%. Further, the growth with CAKI-1 renal is 41.7%; with A498 renal it was 108%; in the assay on CCRF-CEM leukemia, 17.3%; in the assay with MOLT-4 leukemia it was 13.9%; in the assay with SR leukemia, 31.9%; in the assay with RPMI-8226 leukemia, 21.4%. Further, the growth with OVCAR-8 ovarian was 64.3%; with OVCAR-5 ovarian it was 82.7%; in the assay on OVCAR-4 ovarian, 66.9%; with SK-OV-3 ovarian, 75.9%; in the assay with IGROV1 ovarian, 45%; in the assay on OVCAR-3 ovarian it was 65.5%. Moreover, the growth in the assay on HS 578T breast is 45.2%; in the assay with NCI/ADR-RES ovarian it was 85.7%.
